Laboratory results from PubChem BioAssay (NCI).
About 83,000 compounds went through this panel and 20% of them were active in at least one assay; those are over-represented in the sample as a whole.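 Step 1: grow cells in 96-well plates. Step 2: add test compound at a single concentration. Step 3: incubate 48 h. Step 4: record percent growth.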 A number with no mark means an inactive call. The source made the active and inactive calls. The calls were made as follows: active = growth percent below 10; inactive = the rest.

How the values were obtained:
Experiment in all cases: NCI-60 one-dose screen, 48 h (100 = growth as untreated, 0 = no growth, -100 = all killed)
Conditions in all cases: 10 µM
DU-145 prostate = tested on: DU-145 prostate
K-562 leukemia = tested on: K-562 leukemia
MALME-3M melanoma = tested on: MALME-3M melanoma
MDA-MB-231 breast = tested on: MDA-MB-231 breast
SF-268 CNS = tested on: SF-268 CNS
SF-295 CNS = tested on: SF-295 CNS
SF-539 CNS = tested on: SF-539 CNS
UACC-257 melanoma = tested on: UACC-257 melanoma
M14 melanoma = tested on: M14 melanoma

Structure (SMILES) | growth (DU-145 prostate) | growth (K-562 leukemia) | growth (MALME-3M melanoma) | growth (MDA-MB-231 breast) | growth (SF-268 CNS) | growth (SF-295 CNS) | growth (SF-539 CNS) | growth (UACC-257 melanoma) | growth (M14 melanoma)
N#Cc1ccc(-c2nn(-c3ccc(C(=O)O)cc3)cc2CNc2cc(Cl)cc(C(F)(F)F)c2)cc1 | 26.7% | 19.4% | 14.7% | 27.7% | 31.9% | 9.39% (active) | -26.4% (active) | 14.9% | 11.3%
COc1ccc2[nH]c(=O)c(CSc3ccc(Nc4nccc(-c5ccc(Cl)cc5)n4)cc3)cc2c1 | 111% | 81.9% | 113% | 90.1% | 99.9% | 102% | -41% (active) | 120% | 109%
CCOC(=O)N/C(=C1/OCCN1C)[P+](c1ccccc1)(c1ccccc1)c1ccccc1 | 93% | 41.2% | 71% | 59.9% | 103% | 88.1% | 78.1% | 27.8% | 90.9%
CC(=O)Nc1ccc(-c2cn(-c3cccc(C(=O)Nc4ccc(Cl)c(C(F)(F)F)c4)c3)nn2)cn1 | 3.54% (active) | 4.92% (active) | -89.6% (active) | -87% (active) | 6.74% (active) | -64.2% (active) | -97.4% (active) | -21.8% (active) | -49.1% (active)
COc1ccc2ncc(C#Cc3cncc(C(=O)Nc4ccc(CN5CCN(C)CC5)c(C(F)(F)F)c4)c3)n2n1 | -100% (active) | -9.3% (active) | -93.6% (active) | -95.8% (active) | -64.5% (active) | -97.5% (active) | -100% (active) | -62.2% (active) | -80.2% (active)
O=c1[nH]c2ccccc2cc1CSc1ccc(Nc2nccc(-c3ccc4ccccc4c3)n2)cc1 | 25.5% | 64% | 39% | 30.5% | 72.1% | 89.6% | 16.1% | 105% | 69.8%
CC(=O)Oc1ccccc1C(=O)Oc1ccc(C(=O)/C=C/c2ccncc2)cc1 | 46.2% | 11.6% | 86.2% | 40.8% | 75% | 59.1% | -35.6% (active) | 94.9% | 47.6%
CC(=O)c1cc(C(=O)c2ccc3c(c2)NC(=O)CO3)n2ccc3ccccc3c12 | 84.1% | 84.1% | -5.58% (active) | 29.9% | 79% | 98.9% | 31.9% | 86.1% | 65.1%
O=S(=O)(Nc1ncccn1)c1ccc(-n2c(-c3ccccc3)nc(-c3ccccc3)c2-c2ccccc2)cc1 | 101% | 92.6% | 111% | 87.7% | 85% | 65.9% | 83.4% | 118% | 102%
CCCn1c(O)c(N=Nc2nc(-c3cc4ccccc4oc3=O)cs2)c2cc(Br)ccc21 | 101% | 110% | 88% | 89.2% | 89.8% | 85.3% | 85% | 107% | 97.6%
[2H]C([2H])([2H])Oc1ccc2ncc(C#Cc3cncc(C(=O)Nc4ccc(CN5CCN(C)CC5)c(C(F)(F)F)c4)c3)n2n1 | -98.8% (active) | 1.31% (active) | -81.1% (active) | -90.5% (active) | -42.8% (active) | -77% (active) | -90.2% (active) | -65.9% (active) | -61.9% (active)
O=C1CCC(N2Cc3cc(CC(=O)Nc4ccc(N5CCCCC5)cc4)ccc3C2=O)C(=O)N1 (centres undefined) | 94.5% | 77.3% | -25.4% (active) | 7.12% (active) | 61.9% | 57.4% | 65.6% | 102% | 39.4%
COc1ccccc1C(=O)NNC(=O)CSc1nc2c(c(=O)[nH]1)CCCC2 | 104% | 100% | 95.6% | 86.3% | 101% | 99.2% | 101% | 107% | 101%
COC1=C[C@]23CCC(=O)N2CCc2cc4c(cc2[C@@H]3[C@@H]1OC(=O)CCCC(C)C)OCO4 | 84.2% | 17.6% | 4.86% (active) | 98.5% | 133% | 69.9% | 11.3% | 78.9% | 57.1%
O=C(NO)c1ccc(CNC(=O)[C@H]2Cc3c([nH]c4ccccc34)[C@H](c3ccc(Cl)cc3)N2)cc1 | 10.7% | 9.83% (active) | 6.92% (active) | -11.1% (active) | 22.6% | -17.4% (active) | 2.84% (active) | 15.1% | 23%
CC1(c2ccccc2)NC(=O)N(CC(=O)Nc2ccc(C(=O)/C=C/C=C/c3ccccc3)cc2)C1=O (centres undefined) | 61.3% | 14.8% | 81.3% | 63.1% | 57.1% | 5.15% (active) | 20.5% | 63.6% | 59.3%
COc1ccc(C(=O)/C=C/c2ccc(Cl)c(C(F)(F)F)c2)cc1S(N)(=O)=O | -20.9% (active) | 5.18% (active) | -97.9% (active) | -100% (active) | -40.5% (active) | -100% (active) | -100% (active) | -78.2% (active) | -87.5% (active)
CC(=O)Nc1ccc(-c2cn(-c3cccc(C(=O)Nc4cc(CN5CCOCC5)cc(C(F)(F)F)c4)c3)nn2)cn1 | -40% (active) | 0.612% (active) | -97.1% (active) | -95.7% (active) | -27.5% (active) | -88.6% (active) | -100% (active) | -81.5% (active) | -90.3% (active)
Nc1nc(Nc2ccc(Cl)cc2)nn1Cc1cccc(Br)c1 | 53.3% | 20.5% | 50.6% | 42.6% | 40.7% | 44.7% | 37.8% | 58.2% | 35.8%
O=c1[nH]c2ccccc2cc1CSc1ccc(Nc2nccc(-c3ccc(C(F)(F)F)cc3)n2)cc1 | 32.3% | 54.9% | 6.21% (active) | 11.9% | 40.4% | -62.6% (active) | 12% | 90% | 80.1%
CC(C)(C)c1ccc(NCc2cn(-c3ccc(C(=O)O)cc3)nc2-c2ccc(C#N)cc2)cc1 | 36.1% | 14.8% | 42.9% | 41.9% | 33.9% | 19.2% | 14.3% | 45.5% | 30.1%
O=C(NO)c1ccc(-c2nc3ccc4[nH]ncc4c3c3c2CCCC3)cc1 | 1.34% (active) | 10.1% | -80.5% (active) | -27.6% (active) | -53.6% (active) | -17.9% (active) | -97.4% (active) | -18.8% (active) | -62.5% (active)
O=C(CSc1nnc(-c2ccc3nc(-c4ccccc4)[nH]c3c2)o1)Nc1ccc(Cl)cc1 | 73.6% | 16.7% | 44% | 27.4% | 59.6% | -14.9% (active) | 23.4% | 75.3% | 39.7%
O=C(/C=C/Nc1ccc(F)cc1F)c1ccc2c(c1)Nc1ccccc1S2 | 89.4% | 28.6% | 66.1% | 77.5% | 82.2% | 65.3% | 62.4% | 88.2% | 66.4%
Cc1ccc(/C=C/C(=O)c2ccc(NC(=O)CSc3nnc(-c4c[nH]c5ccccc45)n3-c3ccccc3)cc2)cc1 | 93% | 64.1% | 93.9% | 83.7% | 82.2% | 92.4% | 7.12% (active) | 111% | 82.1%
Cc1ccc(/C(CSc2nnc(-c3c[nH]c4ccccc34)n2-c2ccccc2)=N/O)cc1 | -60.2% (active) | 1.59% (active) | 16.7% | -82.1% (active) | -60.1% (active) | -49.9% (active) | 10.1% | 35.7% | -64.4% (active)
